Shown are actives, neighbours in structure and some others; about 21% of the full set was active somewhere.
Shiga toxin inh = A qHTS for Small Molecule Inhibitors of Shiga Toxin | 290,000 compounds, 9.2% hits | inhibition, % at 38.7 µM | AID 2315, 2010 | Vero cells, Shiga toxin protein synthesis inhibition reporter; in the data active = inhibition mostly above about 28%, no sharp cut-off; inactive = mostly below about 43%
CHX counter = Cycloheximide Counterscreen for Small Molecule Inhibitors of Shiga Toxin | cell reporter, cycloheximide protein synthesis inhibition counterscreen | max response, % | 300,000 compounds, 12% hits; in the data active = max response mostly above about 13%, no sharp cut-off; inactive = mostly below about 14%; note: read at 38.3 µM for the half of the compounds with a filed dose
HCV inh = qHTS Assay for Inhibitors of Hepatitis C Virus (HCV); Huh7.5.1 HCVcc-Cre infection, luciferase reporter, 44 h; Potency, µM (top dose mostly 41.8 µM), usual class: inhibitors; 340,000 compounds, 3.4% hits; AID 651820, 2012
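Reporter virus HCVcc-Cre (~0.5 moi) infects cells exposed to compound; seeding density 1,000 cells/well with 4 h settling beforehand. Luminescence, 15 sec read, taken 44 h post-infection following a 15 min RT substrate incubation.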
AMA1 RON2 block = qHTS for Inhibitors of AMA1-RON; Towards Development of Antimalarial Drug Lead: Primary Screen; Plasmodium falciparum AMA1 (3D7) - RON2 peptide interaction; AlphaScreen AMA1-biotinylated RON2 peptide binding; Potency, µM (doses to about 58.2 µM), actives largely listed as inhibitors; 360,000 compounds, 0.2% hits; AID 720542, 2013; note: nearly all actives have a fitted effect of over 45% in size
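AMA1 (3D7) with his tag at 25 nM final met compounds first, then biotinylated RON2 peptide at 25 nM; detection used donor plus acceptor beads, 10 µg/mL apiece, read by AlphaScreen after 30 min at room temperature.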
Pf growth 96h = Primary qHTS for delayed death inhibitors of the malarial parasite plastid, 96 hour incubation; AID 504834, 2011; P. falciparum luciferase reporter growth, 96 h; Potency, µM (highest dose often 28.7 µM), hits mostly inhibitors; 320,000 compounds, 6.9% hits
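Delayed-death screen, second-generation endpoint: infected erythrocytes, 2% hematocrit, 0.05% parasitemia final; 96 hours at 37 C, 5% CO2; luciferase detection reagent; luminescence decrease equals reduced growth.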
Pf growth 48h = Primary qHTS for delayed death inhibitors of the malarial parasite plastid, 48 hour incubation. Potency, µM (titrated, usually from 28.7 µM), most hits filed as inhibitors. 310,000 compounds, 5.9% hits. P. falciparum luciferase growth in erythrocytes, 48 h
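Luminescence readout; reporter = integrated firefly luciferase in P. falciparum. RBC culture at 2% hematocrit, 0.1% parasitemia final, 37 C/5% CO2; decreased signal taken as growth inhibition.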
Of the large screens only hits and unclear results are named; the others gave an inactive call. Unless noted, calls come from the whole dose curve; as a rule, active = well fitted curve in the direction sought with a large enough effect; inconclusive = small, poorly fitted or top-dose-only effect, or another doubt; inactive = no such curve, though single readings can be large; an effect the other way counts as inactive or inconclusive.

Cc1cccc(-n2cnc(C(=O)NC3CCCCCC3)c2)n1	Shiga toxin inh 76, CHX counter 60
O=C1c2cccnc2C(Nc2ccc(Br)cc2Br)N1Cc1cccs1 (centres undefined)	Pf growth 96h 6.6µM, Pf growth 48h inconclusive (no result: HCV inh, AMA1 RON2 block)
Cc1[nH]c2ccccc2c1C(=O)CN1CCN(C2CCCCC2)CC1	HCV inh inconclusive, Pf growth 48h inconclusive (no result: AMA1 RON2 block)
O=C(O)c1ccc(Nc2nc(-c3ccccc3)nc3ccccc23)cc1	CHX counter 20.4, Pf growth 48h inconclusive
Cc1cc(OCCn2ccnc2)ccc1C(C)C	AMA1 RON2 block inconclusive, Pf growth 96h inconclusive
Cc1cc(C)c(C)c(S(=O)(=O)NC2CCN(Cc3ccccc3)CC2)c1C	Pf growth 96h inconclusive
Cc1nn(-c2ccc(F)cc2)c(Cl)c1/C=N/NC(=O)c1cccs1	Shiga toxin inh 59, CHX counter 30, HCV inh inconclusive, Pf growth 96h inconclusive
O=C(NC1CCCCC1)c1ccc(-c2ccccc2)cc1	none (no result: Shiga toxin inh, CHX counter, Pf growth 96h, Pf growth 48h)
COc1ccc2[nH]c(C)c(C(=O)CN3CCN(C/C=C/c4ccccc4)CC3)c2c1	HCV inh inconclusive, Pf growth 96h 8.3µM, Pf growth 48h inconclusive
C=CCNc1ncnc2c1cnn2-c1ccc(C)cc1C	Shiga toxin inh 67, CHX counter 25
CC(C)S(=O)(=O)C/C(N)=N/OC(=O)c1cc(Cl)cc(Cl)c1	Pf growth 96h inconclusive
CC(C(=O)Nc1ccc(C(=O)O)cc1)N1C(=O)c2ccccc2C1=O (centres undefined)	none
CCCCCN(C(=O)CN1CCC(Cc2ccccc2)CC1)c1c(N)n(CCCC)c(=O)[nH]c1=O	HCV inh inconclusive, Pf growth 48h inconclusive
COC(=O)c1nccc2c1[nH]c1ccccc12	none (no result: Shiga toxin inh, CHX counter)
O=C(NCC(c1ccco1)N1CCN(c2ccccc2F)CC1)c1ccc2c(c1)OCO2 (centres undefined)	HCV inh inconclusive, Pf growth 96h inconclusive (no result: Shiga toxin inh, CHX counter)
Cc1ccc(OCCOCCn2ccnc2)c(Br)c1	CHX counter 31, HCV inh inconclusive
Cc1occc1-c1nnc(SCC(=O)NC2CCC(C)CC2)o1 (centres undefined)	none (no result: Shiga toxin inh, CHX counter)
CN(C)C(=O)c1ccc(COc2ccccc2Br)o1	Shiga toxin inh 86, CHX counter 43, Pf growth 96h inconclusive
COc1ccc(C2Nc3ccccc3C(=O)N2Cc2ccco2)cc1COc1ccc(F)cc1 (centres undefined)	Shiga toxin inh 40, CHX counter 60, HCV inh inconclusive, Pf growth 96h 6.6µM, Pf growth 48h 2.1µM
CCc1ccc2[nH]c(=O)c(CN(CC3CCCO3)C(=S)NCc3ccco3)cc2c1 (centres undefined)	CHX counter 22, HCV inh inconclusive, Pf growth 96h inconclusive, Pf growth 48h inconclusive
Cc1ccc(-n2[nH]c(C)c(C=Nc3cc(C)ccn3)c2=O)cc1	Pf growth 96h 7.4µM
CNC(=O)c1ccc(Nc2nc(-c3ccccc3)nc3ccccc23)cc1	CHX counter 15.8, HCV inh inconclusive, Pf growth 96h inconclusive
CCN(CC)C(=O)c1cc([N+](=O)[O-])cc2c1-c1ccc([N+](=O)[O-])cc1C2=C(C#N)C#N	Pf growth 96h inconclusive, Pf growth 48h 15µM
COC(=O)[C@H]1C[C@H](O)CN1S(=O)(=O)c1ccc(Br)cc1F	none (no result: Shiga toxin inh, CHX counter, Pf growth 96h, Pf growth 48h)
O=C(CCCCn1c(=O)c2ccccc2n(Cc2ccc(F)cc2)c1=O)NCc1ccco1	HCV inh inconclusive, Pf growth 96h 3.3µM, Pf growth 48h inconclusive
Cc1cc2c(cc1C)N(C(=O)CSc1nncn1C)C(C)(C)c1ssc(=S)c1-2	HCV inh inconclusive, AMA1 RON2 block inconclusive, Pf growth 48h inconclusive
Cn1ncc([N+](=O)[O-])c1C(=O)Nc1cccc2ccccc12	Pf growth 96h 2.3µM
CCN(CC)c1nc2c(c(=O)[nH]c(=O)n2C)n1CCCc1ccccc1	none
CCCCCn1c(=O)c(C(=O)Nc2ccccc2C)c(O)c2ccccc21	CHX counter 34, HCV inh inconclusive (no result: Shiga toxin inh)
C[C@H]1O[C@H](C2CCCC2)CC2=C1C(=O)OC(C)(C)O2	none (no result: Shiga toxin inh, CHX counter, HCV inh, Pf growth 96h, Pf growth 48h)
COc1ccccc1NC(=O)Nc1nnc(-c2ccco2)s1	none (no result: HCV inh, AMA1 RON2 block)
Cc1ccc2nc(C(C)(C)C)c(Cc3cccc(F)c3)n2c1	none (no result: Shiga toxin inh, CHX counter, HCV inh, Pf growth 96h, Pf growth 48h)
O=C(NCc1ccccn1)Nc1cccc(NC(=O)NCc2ccccn2)c1	Pf growth 96h inconclusive
